# Assay outcomes from PubChem.
# Compounds with a hit are over-represented: about 2.9% of the library has one in this group of screens.
# MEKK2wt PB1 HTS = raises or lowers MEK5 binding to wildtype human MEKK2 PB1 domain | hit rate 1.1% among 290,000 | binding response (% of control), % at 10 µM | bead flow cytometry, Alexa488-MEK5 binding to MEKK2 WT; actives lie on both sides | Q9Y2U5; in the data active = binding response below about 67% or above about 130%
# MEKK3 PB1 HTS = raises or lowers MEK5 binding to the human MEKK3 PB1 domain; Q99759; binding response (% of control), % at 10 µM; hit rate 1.4% among 290,000; bead-based flow cytometry, Alexa488-MEK5 binding to MEKK3; actives lie on both sides; 0 = blocked by unlabeled MEK5, 100 = vehicle;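 active = binding response more than 3 SD above or below the average of its plate-row segment, actives on both sides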;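 note: Alexa488 bead fluorescence after subtracting the streptavidin-only scavenger bead signal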
# B2AR ag = activates human beta-2 adrenergic receptor causing internalization; P07550; Am2.2-beta2AR cells, FAP receptor internalization, flow cytometry; response, % (concentration not given with the values); hit rate 0.43% among 340,000; AID 504454;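 active = response above a set limit, near 3 SD of response in nonfluorescent compounds, cut at about 42% in these data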
# Target sequence (P07550 whole entry, looked up): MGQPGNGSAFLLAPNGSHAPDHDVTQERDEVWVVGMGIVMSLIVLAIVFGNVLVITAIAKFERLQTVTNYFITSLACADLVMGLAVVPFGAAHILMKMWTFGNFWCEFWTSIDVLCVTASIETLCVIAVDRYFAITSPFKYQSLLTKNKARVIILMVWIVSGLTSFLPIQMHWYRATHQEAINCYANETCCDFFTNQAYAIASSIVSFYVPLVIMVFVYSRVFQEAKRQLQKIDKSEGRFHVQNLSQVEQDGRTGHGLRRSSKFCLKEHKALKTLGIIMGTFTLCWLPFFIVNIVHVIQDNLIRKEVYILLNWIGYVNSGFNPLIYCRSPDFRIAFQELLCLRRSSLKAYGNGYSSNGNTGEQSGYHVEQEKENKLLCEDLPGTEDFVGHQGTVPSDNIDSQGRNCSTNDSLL
# GRK2 inh = blocks RNA aptamer binding to human GRK2; inhibition of aptamer binding, % at 10 µM; hit rate 0.59% among 330,000; P25098; bead flow cytometry, FAM-aptamer displacement from GRK2;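 active = inhibition of aptamer binding above 40%, roughly 3 SD of noise, on plates passing a quality check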;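 note: median bead fluorescence of bound FAM aptamer so fluorescent compounds give negative values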
# MEKK2mut PB1 HTS = signal of MEK5 binding to mutant human MEKK2 PB1 domain. AID 1530. hit rate 0.35% among 290,000. percent response, % at 10 µM. bead flow cytometry, Alexa488-MEK5 binding to MEKK2 mutant; in the data active = percent response above about 24%, passing the limit was not always enough
# GRK2 CP1 = human GRK2 inhibition confirmation, cherry pick 1 | bead-bound GRK2, FAM-aptamer displacement, flow cytometry | AID 504451 | shares compounds with GRK2 inh | aptamer displacement, % at 10 µM | hit rate 4% among 2,000;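 active = aptamer displacement above 40%, near three times the noise of non-fluorescent compounds, on plates passing quality checks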;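 note: negative values mostly reflect intrinsic compound fluorescence rather than true enhancement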
# FAM quench CP1 = aptamer fluorescence quenching in GRK2 counter-screen; shares compounds with GRK2 inh; Carboxyfluorescein RNA aptamer on beads, flow cytometry quenching; stronger effect = lower value; fluorescence response (% of DMSO), % at 10 µM; 2,000 tested, under 10 active; AID 504580;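 active = compounds that quench the bead-bound fluorescent RNA probe, cutting fluorescence to under half of the solvent control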;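 note: counterscreen run without GRK2 so only probe quenching by compound is measured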
# GRK2 confirm 2 = confirmation of human GRK2 inhibitors binding RNA aptamer site. shares compounds with GRK2 inh. bead-bound GRK2, FAM-aptamer displacement, flow cytometry. inhibition of aptamer binding, % at 10 µM. 360 tested, under 10 active. AID 504782;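 active = inhibition of aptamer binding above 40%, about triple the noise seen with nonglowing compounds, on plates passing quality control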;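 note: negative values mostly come from compounds that fluoresce themselves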
# FAM quench CP2 = quenches fluorescent RNA aptamer, GRK2 hit artifact; shares compounds with GRK2 inh; carboxyfluorescein RNA aptamer beads, flow cytometry quenching; stronger effect = lower value; fluorescence response vs DMSO, % at 10 µM; 360 tested, under 10 active; AID 588494;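 active = response vs DMSO under 50%, meaning signal dropped by over half, treated as fluorescence quencher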;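 note: labelled aptamer on streptavidin beads without GRK2 as a quench counter-screen; 100% = bead fluorescence of DMSO wells and lower means quenching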
# B2AR ag CP1 = agonists of human beta-2 adrenergic receptor; shares compounds with B2AR ag; hit rate 25% among 1,100; Am2.2-beta2AR cells, FAP surface receptor, flow cytometry; stronger effect = lower value; percent response (surface receptor), % at 10 µM; AID 540358;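 active = surface receptor percent response at or below 58%, roughly 3 SD from nonfluorescent compounds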
# B2AR FAP counter = counter-screen for beta-2AR agonists: fluorescence in Am2.2 cells. 1,100 tested, under 10 active. calls only at 10 µM. FAP fluorogen flow cytometry, fluorescence counterscreen; stronger effect = lower value. shares compounds with B2AR ag;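 active = percent response below a set limit in fluorescence channel 1 and below 50% in channel 8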
# The depositor's hits bear a star; i = inactive; . = no result given; + = active, no number; ! = not active in a repeat.
SMILES,MEKK2wt PB1 HTS,MEKK3 PB1 HTS,B2AR ag,GRK2 inh,MEKK2mut PB1 HTS,GRK2 CP1,FAM quench CP1,others
C/C=C(/C)C(=O)O[C@@H]1[C@H](OC(C)=O)c2c(ccc3ccc(=O)oc23)OC1(C)C,97,108,-5,0,5,.,.,
CCOC(=O)c1c(-c2cccs2)csc1NC(=O)CNCCN1CCOCC1,96,96,.,.,-1,.,.,
O=C(Nc1ccc2oc(-c3ccncc3)nc2c1)c1ccc2c(c1)OCO2,86,92,15,8,-4,.,.,B2AR ag CP1=101;B2AR FAP counter=i
CC(C)(C)c1ccc(-n2nc(C(N)=O)c(O)cc2=O)cc1,98,101,-2,0,-5,.,.,
O=C(COC(=O)/C=C/c1cccc(F)c1)Nc1ccccc1-c1ccccc1,91,92,-3,2,-2,.,.,
CCC(=O)Nc1cccc(-c2cc3ccccc3oc2=O)c1,96,101,-11,96*,-3,0,97,
Cc1cc(C)c2c(n1)nn1c(NCCCN(C)C)cc(C)nc21,97,95,-9,4,-6,.,.,
CN(CCCNC(=O)CSc1cc(=O)n(C)c2cc(Cl)ccc12)Cc1ccccc1,98,87,-3,0,-1,.,.,
Cn1c(=O)[nH]c(=O)c2c1nc(SCCN1CCOCC1)n2Cc1ccccc1,100,99,-4,89*,1,-2,104,
O=C(NCC1CCCO1)c1cn(Cc2ccccc2)nc1-c1ccc(Cl)cc1 (configuration not stated),.,.,-7,45*,.,1,98,
CCC(=O)Nc1cccc(C2=NOC3(C2)C[C@@H](C(N)=O)N(C(=O)COc2ccc(Cl)cc2)C3)c1 (some centres not stated),95,97,-1,3,3,.,.,
CN(C)c1ccc(C=c2c3ccccc3n3c2c2ccccc2[n+]3C)cc1,.,.,50*,.,.,.,.,B2AR ag CP1=91;B2AR FAP counter=i
Cc1ccc(C(=O)Nc2cccc(C(F)(F)F)c2)cc1NC(=O)c1csc(-c2ccncc2)n1,98,95,91*,0,2,2,96,B2AR ag CP1=36*!;B2AR FAP counter=+!
COc1ccc(-c2csc(COC(=O)C(C)(C)C)n2)cc1,99,95,0,1,-2,.,.,
COc1ccccc1-c1cc(C(F)(F)F)nc(S(=O)(=O)CCCC(=O)N2CCCCC2C)n1 (configuration not stated),96,94,35,10,1,.,.,B2AR ag CP1=66;B2AR FAP counter=i
CCOc1ccc2nc(SCCNS(=O)(=O)c3ccccc3)sc2c1,105,108,61*,4,4,.,.,B2AR ag CP1=102;B2AR FAP counter=i
CCc1cccc(C)c1NC(=O)c1cc(=O)[nH]c2ccc(S(=O)(=O)N3CCOCC3)cc12,.,.,2,4,.,.,.,
COc1ccc(C(=O)N/C(=C\c2cn(C)c3ccccc23)C(=O)N2CCOCC2)cc1OC,104,104,-3,57*,0,-3,102,
Cc1nc(NC(=O)COC(=O)C2=NNC(=O)CC2)c(Cl)cc1Cl,95,102,3,55*,-12,0,94,
CC(C(=O)O)n1c2ccccc2c2cnn(C)c(=O)c21 (configuration not stated),105,104,3,95*,0,3,106,
COC(=O)c1cc(S(=O)(=O)N(Cc2ccccc2)C(C)(C)C)c[nH]1,91,99,0,0,-7,.,.,
CCOc1ccccc1NC(=O)CCC(=O)Nc1nnc(C2CCCCC2)s1,94,95,-6,0,-2,.,.,
CCN(CC)C(=O)c1ccccc1NS(=O)(=O)c1ccc(OC)c(C(=O)N2CCOCC2)c1,99,105,-4,61*,9,-2,100,
Cc1ccc(S(=O)(=O)N(CC(=O)NC2CCCCCC2)c2ccccc2F)cc1,100,100,-6,1,9,.,.,
Fc1ccc2cnc(-c3ccccc3)c(-c3ccc(C(F)(F)F)cc3)c2c1,.,.,4,0,.,.,.,
SMILES,MEKK2wt PB1 HTS,MEKK3 PB1 HTS,B2AR ag,GRK2 inh,MEKK2mut PB1 HTS,GRK2 CP1,FAM quench CP1,others
COc1cc(OC)cc(C(=O)NN(CCC#N)C2=NS(=O)(=O)c3ccccc32)c1,99,103,-10,2,5,.,.,
Cc1noc(C)c1COc1ccc(C(=O)NNC(=O)c2ccccc2)cc1,.,.,-13,100*,.,1,107,
COc1ccc(/C=C/C(=O)NCCN=C2NS(=O)(=O)c3ccccc32)cc1,107,117,7,1,4,.,.,
CCOCCn1c(N2CCCC2)nc2c1c(=O)[nH]c(=O)n2C,110,107,4,3,7,.,.,
COc1ccc(C2c3[nH]c4ccccc4c3CCN2C(=O)c2ccccc2C(C)=O)c(F)c1 (configuration not stated),102,101,-5,0,1,.,.,
CC1CN(C(=O)c2ccc(-c3cccc(C(F)(F)F)c3)o2)CC(C)O1 (configuration not stated),.,.,-4,2,.,.,.,
CN(C)c1ccc(/C=C(/C(=O)c2ccc(Cl)cc2Cl)n2cncn2)cc1,98,95,-1,0,0,.,.,
CCOc1ncccc1C(=O)OCC(=O)Nc1ccc2c(c1)CCC2,.,.,2,24,.,0,108,
COc1cc(C2C(C#N)=C(N)Oc3c2ccc2ccccc32)ccc1OCC(=O)Nc1ccc(C)cc1 (configuration not stated),103,106,2,0,0,1,94,
CC1C[C@@]2(NC(=O)NC2=O)C(C)CN1C (some centres not stated),104,105,46*,0,5,.,.,B2AR ag CP1=108;B2AR FAP counter=i
COc1cc(-c2cc(N)n(S(=O)(=O)c3ccccc3)n2)cc(OC)c1OC,112,105,62*,1,1,.,.,B2AR ag CP1=98;B2AR FAP counter=i
O=c1[nH]c2cc3c(cc2cc1CN(Cc1ccc2c(c1)OCO2)Cc1nnnn1CC1CCCO1)OCO3 (configuration not stated),102,98,-7,0,3,.,.,
COc1ccc(Cl)cc1C(=O)Nc1cccc(-c2ccc3nncn3n2)c1,84,84,77*,60*,-3,17,96,B2AR ag CP1=88;B2AR FAP counter=i
